Bioassay records deposited in PubChem by several laboratories.
SKKanGAS inh = inhibitors of SKKanGAS S. pyogenes growth in kanamycin (SK-promoter or general growth effect); BacTiter-Glo, 6 h; AID 1662; 300,000 tested, 1.3% active; inhibition, % at 7.5 µM;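 active = mean replicate score, as percent of positive control median, at least 50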;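 also: strain carries kanamycin resistance gene driven by streptokinase promoter and grows in 40 µg/ml kanamycin; loss of luminescence reflects streptokinase promoter inhibition or plain growth inhibition; 0% = median of DMSO wells and 100% = positive control at its reference dose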
tim23-1 inh = growth inhibitors of tim23-1 mutant yeast | 330,000 tested, 1.3% active | S. cerevisiae tim23-1 growth, BacTiter-Glo luminescence, 24 h | inhibition, % at 20 µM;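 active = growth inhibition of the mutant yeast at or above 50%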;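 also: temperature-sensitive mutant grown at 25 °C; plate controls were DMSO-treated mutant yeast for no effect and medium wells lacking yeast for full effect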
TIM10 inh = TIM10 yeast growth inhibition; 330,000 tested, 1.4% active; S. cerevisiae TIM10 strain growth, BacTiter-Glo luminescence, 24 h; AID 463195; inhibition, % at 10 µM;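 active = inhibition of 40% or more at the single tested concentration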;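 also: wild-type TIM10 isogenic control strain grown at permissive 25 °C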
EBI2 antag = antagonists of human EBI2 receptor; P32249; EBI2 beta-arrestin recruitment, luminescence, 7a,25-OHC stimulated; inhibition, % at 5 µM; 360,000 tested, 0.81% active; in the data active = inhibition above about 38%;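 also: enzyme fragment complementation signal reports receptor beta-arrestin coupling in cells; 0% = agonist plus DMSO wells and 100% = wells without agonist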
Target sequence (P32249 whole entry, looked up, the tested form may be a part): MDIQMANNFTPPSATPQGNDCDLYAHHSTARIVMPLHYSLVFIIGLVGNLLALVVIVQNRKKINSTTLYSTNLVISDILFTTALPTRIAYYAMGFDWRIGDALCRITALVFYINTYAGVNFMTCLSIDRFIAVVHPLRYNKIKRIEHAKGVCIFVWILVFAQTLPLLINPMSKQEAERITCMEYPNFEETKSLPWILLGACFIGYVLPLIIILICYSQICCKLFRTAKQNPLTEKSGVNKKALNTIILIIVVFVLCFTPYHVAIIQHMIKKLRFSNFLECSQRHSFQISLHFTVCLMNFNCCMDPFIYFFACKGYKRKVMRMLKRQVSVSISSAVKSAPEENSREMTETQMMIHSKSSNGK
tim10-1 inh = tim10-1 yeast growth inhibition; S. cerevisiae tim10-1 ts strain growth, BacTiter-Glo, 24 h; 330,000 tested, 2.2% active; AID 463190; inhibition, % at 20 µM;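 active = inhibition of at least 40%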;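 also: mutant grown at 25 °C; 0% = DMSO wells with yeast and 100% = wells holding no yeast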
PfHsp90 yeast 2 = inhibits growth of yeast expressing Plasmodium falciparum Hsp90. S. cerevisiae expressing PfHsp90, BacTiter-Glo ATP, 48 h; yeast lacking PDR1 and PDR3 efflux regulators. inhibition, % at 9.4 µM. 310,000 tested, 0.32% active. AID 504621;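 active = every replicate shows inhibition above about 80%, whatever the replicate mean, limit read from the data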;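 also: 0% = DMSO neutral controls and 100% = 20 µM radicicol positive controls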
Starred values were filed as active, the others as inactive; i = inactive; . = no result shown. Rows were chosen to be rich in hits. Some 4.7% of all compounds tested hit in one or more screens of this group.

SMILES	SKKanGAS inh	tim23-1 inh	TIM10 inh	EBI2 antag	tim10-1 inh	PfHsp90 yeast 2
O=C1CCN(Cc2ccccc2)C(=S)N1	.	.	.	-3.1	.	-2.6
CC(C)C(c1nnnn1C1CCCC1)N1CCc2ccccc21 (stereo not drawn)	.	39.1	13.7	26.9	36.2	-38.7
Cc1ccc(-c2nc3ccc(C)cn3c2Cc2cccc(Cl)c2)cc1	.	.	.	34.6	.	.
CCc1c(C)c(C#N)c2[nH]c3ccccc3n2c1=S	59.8*	40.6	13.3	6.6	21.2	-13.2
COc1cc([C@@H]2CC=C(C(=O)O)CN2S(=O)(=O)c2ccc(C)cc2)cc(OC)c1OC	.	3.0	3.6	0.3	13.9	-36.7
CC1CCN(Cc2c(C(=O)N/N=C/c3cc(Br)ccc3O)nnn2-c2nonc2N)CC1	80.3*	25.0	14.3	-3.1	17.4	-8.2
N/C(=N\OC(=O)/C=C/c1ccccc1)c1cccnc1	-8.8	15.6	9.8	-16.4	27.7	-0.3
COc1ccc(C2/C=C\CN(C(=O)c3ccccc3)CC(=O)N2Cc2ccc(F)cc2)cc1 (stereo not drawn)	67.9*	23.5	5.6	-1.3	14.6	10.9
Cc1[nH]n(-c2ccccc2)c(=O)c1C=NCCc1ccccc1	-13.7	24.9	-3.2	3.8	13.4	-18.6
COc1cc(Cc2cnc(N)nc2N)cc(OC)c1OC	50.6*	-2.7	5.8	10.1	0.2	-13.2
COCCCNC(=S)NNC(=S)Nc1cccc(Cl)c1	52.0*	20.1	33.2	2.5	24.7	-16.4
CCN(CC)C(=S)Nc1cc(C(=O)OC)ccc1C(=O)OC	-8.9	3.4	-11.0	-5.4	17.1	-4.7
Cc1cccc(N=Nc2cn[nH]c2-c2ccco2)c1	-28.1	28.7	12.1	2.1	15.4	-13.6
Cc1nc2c(-c3ccc(Cl)cc3)c(C)[nH]n2c(=O)c1Cc1ccccc1	98.9*	19.6	-1.2	-20.0	5.3	-15.5
Cc1nc2ccccc2c2oc(C(=O)N3CCN(C(=O)c4ccco4)CC3)cc12	0.8	5.2	0.2	5.6	6.2	-3.6
Fc1ccc(/C=C2\CCCC3=C2Nc2ncnn2C3c2ccc(F)cc2)cc1 (stereo not drawn)	64.0*	31.9	37.2	-2.2	38.1	.
CCOc1ccc2oc(C(=O)N3CCN(c4ccccn4)CC3)c(C)c2c1	3.8	30.8	31.4	62.8*	38.2	-20.5
Cc1cc(=O)oc2cc(OCC(=O)N3CCC(C(N)=O)CC3)ccc12	2.9	-12.5	-12.7	-10.1	21.4	-5.5
Nc1c(-c2ccccc2)c(CSc2nc3ccccc3[nH]2)nn1-c1cccc(Cl)c1	103.0*	29.5	24.4	36.4	24.0	-29.7
CCOC(=O)/C(C#N)=N/Nc1c(C)n(C)n(-c2ccccc2)c1=O	6.9	-2.1	10.4	7.9	12.2	11.3
CC(=O)c1ccc(NC(=O)COC(=O)CCc2ccc(S(=O)(=O)N3CCOCC3)cc2)cc1	8.0	-3.3	-14.4	-9.3	1.5	9.7
Cc1ccccc1NC(=O)/C=C/c1cccs1	-0.2	20.3	8.8	-9.8	21.7	27.3
CN(CCOc1ccccc1)C(=O)C1CCN(C(=O)c2ccc(Cl)cc2)CC1	14.4	6.6	-0.8	64.1*	21.1	9.3
COc1ccccc1-c1c(C)nn2c(N3CCC(C(N)=O)CC3)cc(C)nc12	3.5	7.4	-1.1	-3.6	8.4	-14.3
CC1CCN(Cc2c(C(=O)N/N=C/c3cc(Cl)ccc3O)nnn2-c2nonc2N)CC1	66.0*	24.2	25.3	-15.1	26.2	-10.6
SMILES	SKKanGAS inh	tim23-1 inh	TIM10 inh	EBI2 antag	tim10-1 inh	PfHsp90 yeast 2
O=C(NC(NC(=S)Nc1ccc(Cl)cc1Cl)C(Cl)(Cl)Cl)c1cccc([N+](=O)[O-])c1 (stereo not drawn)	106.2*	5.8	1.9	11.3	13.6	.
CCOC(=O)C1=C(C)OC(=CC=Cc2ccccc2)C1=O	.	.	.	14.5	.	.
COc1cc(/C=C/C(=O)c2ccc(O)cc2)ccc1OCC#N	2.9	20.7	12.2	-22.1	17.4	3.3
Cc1ccc(C(=O)N2CCN(c3ccccc3F)CC2)cc1S(=O)(=O)N1CCOCC1	4.9	16.1	13.2	-0.9	21.5	-4.1
CCN(CC)CC(C)(C)C(=O)/C=C/c1ccc(/C=C/C(=O)C(C)(C)CN(CC)CC)cc1	.	.	.	78.4*	.	-3.0
COc1cccc(/C=N/Nc2nc3ccccc3[nH]2)c1O	78.9*	19.4	-3.3	-3.1	-6.4	1.9
COc1c(CC=C(C)C)cc(C2CC(=O)c3c(O)cc(O)cc3O2)cc1CC=C(C)C (stereo not drawn)	100.9*	23.6	14.5	-0.5	19.4	-16.1
C=C(C)COc1ccc(-c2ncncc2Oc2ccc(OC)cc2)c(O)c1	55.3*	20.8	19.7	-11.4	7.5	.
Cc1nc(Nc2cnc(/C=C/c3cc(C(=O)Nc4cccc(C(F)(F)F)c4)ccc3C)cn2)cc(N2CCNCC2)n1	72.3*	24.1	7.3	.	35.1	.
Clc1ccc(-[n+]2c(-c3cccc(Br)c3)[nH]c3nc4ccccc4nc32)cc1	85.2*	30.7	17.5	-16.8	28.6	-34.4
COc1ccc(CCNC(=O)CSc2cn(Cc3ccccc3)c3ccccc23)cc1OC	-3.8	7.1	2.8	41.9	-2.1	-6.0
Cc1ccnc(NS(=O)(=O)c2ccc(NC(=O)c3cc(-c4ccccc4)nc4ccccc34)cc2)n1	24.0	0.7	-14.5	-7.6	22.6	15.7
Cc1cccc(/C=C2\Sc3ccc(C(=O)N4CCC(C(N)=O)CC4)cc3N(C)C2=O)c1	-3.4	0.0	3.9	1.0	3.1	-4.5
CC(=O)NC(C)c1cc(Cl)c2ccccc2c1O (stereo not drawn)	.	22.9	5.3	-13.0	2.5	-4.5
CC(Oc1cccc(Cl)c1)C(=O)Nc1ccccc1C(=O)N1CCCCC1 (stereo not drawn)	-4.5	23.5	16.1	2.3	26.0	1.7
O=C(COC(=O)/C=C/c1cccc(F)c1)NC(=O)NCc1ccccc1	.	17.0	7.0	-0.5	16.8	28.2
CC(C)(C)C(=O)C(CO)(Oc1ccc(Cl)cc1)n1cncn1 (stereo not drawn)	4.3	i	-96.0	7.2	-96.9	88.9*
O=C(O)c1ccccc1N/N=C/c1cc(Br)cc(Br)c1O	58.1*	28.6	31.1	1.8	-26.2	8.7
COc1ccc(-c2nc(-c3ccc(NC(=O)c4ccncc4)cc3)no2)cc1OC	54.6*	25.1	16.0	-23.0	37.9	2.9
CCCSc1nsc(NC(=O)C(c2ccccc2)c2ccccc2)n1	99.7*	-14.7	4.1	1.1	-7.5	9.9
Cc1cc2nc(-c3cccc(Br)c3)c(Cc3ccccc3)n2c(C)c1Br	.	.	.	-6.0	.	.
COc1ccc(/C=C(/C(=O)c2cccs2)N2C=CC=CC2=C(C#N)C#N)cc1	-7.1	.	.	23.1	.	3.4
Cc1ccc(C(=O)ONC(=O)c2ccc(Cl)cc2)cc1[N+](=O)[O-]	-4.5	19.9	17.4	7.1	10.3	108.4*
CC/C(=N\NC(=O)CCC(=O)NCc1ccccc1)c1ccc(O)cc1	3.6	12.9	5.1	-3.6	0.1	2.3
Nc1nnc(Sc2ccc(Cl)cc2[N+](=O)[O-])s1	-5.1	-1.8	3.1	2.4	15.4	23.4
